# In PubChem BioAssay (NCI):
# This is part of a sample that, as a whole, favours compounds with a hit. Of some 79,000 tested, about 15% had one in any assay. A number with no mark means an inactive call. The source made the active and inactive calls. No stated cut-off is given here; in the data, active means growth inhibition above about 70%; inactive means the rest.
# How the values were obtained:
# [1] = NCI Yeast Anticancer Drug Screen. Data for the rad50 strain (AID 155);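 further: 0% = growth of vehicle-only cultures of the same strain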; settings: S. cerevisiae rad50 strain growth inhibition; at 50.0 µM; hits give high values
# Method in brief: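 Readout: growth inhibition relative to vehicle-treated cultures. Compound exposure was carried out in a genetically defined yeast strain deficient in DNA damage repair.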
# [2] = NCI Yeast Anticancer Drug Screen. Data for the mec2-1 strain (AID 157); settings: S. cerevisiae mec2-1 strain, at 50.0 µM, hits give high values
# Method in brief: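 Growth inhibition is read against vehicle-treated controls after compound exposure of the mec2-1 yeast strain, which is defective in DNA damage repair or cell cycle control.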
# [3] = NCI Yeast Anticancer Drug Screen. Data for the sgs1 mgt1 strain (AID 161);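 further: 0% = growth of cultures given vehicle only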; settings: S. cerevisiae sgs1 mgt1 strain, at 50.0 µM, hits give high values
# Method in brief: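 This yeast growth screen uses a strain with defined DNA-repair lesions; compound-treated growth is compared with vehicle-treated growth.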
# [4] = NCI Yeast Anticancer Drug Screen. Data for the cln2 rad14 strain (AID 165);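 further: 0% = growth equal to vehicle treated cultures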; settings: S. cerevisiae cln2 rad14 strain, at 50.0 µM, hits give high values
# Method in brief: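 Growth inhibition, relative to vehicle-treated controls, is the read-out. The test organism is a yeast strain with defined genetic alterations, cln2 rad14.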
# [5] = NCI Yeast Anticancer Drug Screen. Data for the bub3 strain (AID 167); settings: S. cerevisiae bub3 mutant strain, at 50.0 µM, hits give high values
# Method in brief: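 Readout: yeast growth inhibition, expressed relative to vehicle-only wells. The test organism is a mutant strain from a panel with lesions in DNA repair or checkpoint genes.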
# [6] = NCI Yeast Anticancer Drug Screen. Data for the mlh1 rad18 strain (AID 175); settings: S. cerevisiae mlh1 rad18 strain growth inhibition; at 50.0 µM; hits give high values
# Method in brief: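 Cells of a genetically altered yeast strain, deficient in DNA damage repair, were treated with compound. Their growth was then compared with that of vehicle-treated cultures to give inhibition.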
Structure (SMILES),growth inhibition [1] [%],growth inhibition [2] [%],growth inhibition [3],growth inhibition [4] [%],growth inhibition [5] [%],growth inhibition [6]
O=C(CNc1ccccc1[N+](=O)[O-])Nn1cnc2ccc(S(=O)(=O)Nc3ccccc3[N+](=O)[O-])cc2c1=O,25.8,-1.25,39.8%,15.1,21.2,28.5%
O=C(NCc1ccc([N+](=O)[O-])cc1)c1ccccc1,4.15,4.45,-6.4%,10.1,0.85,6.7%
NNC(=S)N/N=C(\CCCC(=O)NCCc1ccccc1)CC(=O)c1ccccc1,-3.6,12.8,-21.3%,18.1,8.15,8.8%
CCCCCCCCCC1OC(C)C(C)O1 (stereo not given),24.6,7.55,16.3%,-19.1,1.55,29.4%
O=C(OCc1ccccc1)C1(O)CCCCC1,-5.6,-16.2,-6.25%,-2.7,-5,-7.4%
CCCCOCCOC(=O)Nc1cccc(Cl)c1,35,30.7,51.1%,-11.6,-0.3,2.15%
COC1/C=C/OC2(C)Oc3c(C)c(O)c4c(O)c(c(/C=N/N5CCN(Cc6cccc(C(F)(F)F)c6)CC5)c(O)c4c3C2=O)NC(=O)C(C)=C/C=C/C(C)C(O)C(C)C(O)C(C)C(OC(C)=O)C1C (stereo not given),11.7,30.7,35.3%,27.2,11.8,43.1%
COc1ccc(/C=C/C(CC(NO)c2ccc(OC)cc2)=N\O)cc1 (stereo not given),0.1,-4.25,3.05%,-38,-8.7,3.8%
C=C1C(c2ccccc2)C(c2ccccc2)=C(C)C(c2ccccc2)=CN1C(=O)c1ccccc1 (stereo not given),-3.05,8.7,-9.2%,23.2,-4.7,15.2%
O=C(O)c1c(O)c(O)cc2ccccc12,24.1,-17.8,-13.4%,-51.5,25.6,23.4%
O=C(COc1ccc(Cl)cc1)Nc1nccs1,4.95,32,26.6%,5.7,20.4,21.4%
O=C(Nc1ncc([N+](=O)[O-])s1)c1cc(Cl)cc(Cl)c1,60.5,61,77.9% (active),53,57.5,74.3% (active)
O=C(SCc1oc2ccccc2c1O)c1ccccc1,12.8,13.7,16.5%,-3.75,-7.3,13.3%
CC(=O)C1C(=O)C(=O)N(c2ccccc2N2C(=O)C(=O)C(C(C)=O)C2=O)C1=O (stereo not given),18.6,-2.25,10.8%,17.8,-2.35,25.8%
CC1(C)CC2(C)OC3(C)CC(C)(C)OC3(C)OC2(C)O1 (stereo not given),0.05,6.45,8.55%,-34.2,22.4,-10.3%
O=C(Nc1ccc(Cl)c(Cl)c1)Oc1ccc(Cl)cc1C(=O)Nc1ccccc1,-13.8,-2.6,29.1%,-7.4,28.1,37.6%
CCCCCCCCCC(CCCCCCCC(=O)O)NC(C)=O (stereo not given),32.3,16.6,7.45%,32.5,-18.1,1.05%
CCOC(=O)C(=O)C(C(=O)OCC)C(C)C(=O)OCC (stereo not given),1.9,-8.3,8.2%,-41.1,6.65,-11.2%
Cn1c(=O)n(CCn2c(=O)n(C)c3ccccc32)c2ccccc21,-1.6,14,-3.15%,3.55,4.5,-3.8%
COc1cc2ccccc2cc1CO,-4.15,-4.2,-3.8%,-16.1,-22.8,-0.45%
